From PubChem
This is one part of a sample in which hits are shown more often than they occur.
KDM5B inhibitor: KDM5B demethylase inhibition | KDM5B demethylase, FDH-coupled NADH fluorescence (FDH is formaldehyde dehydrogenase) | AID 1347165 | Potency, µM (titrated, usually from 57.7 µM), hits mostly inhibitors | Q9UGL1 | 2.6% of 220,000 active; active means well fitted inhibition curve with a large enough effect; further: 0% is about no effect; nearly all actives have a fitted effect of over 70% in size
Target sequence (Q9UGL1 whole entry, looked up): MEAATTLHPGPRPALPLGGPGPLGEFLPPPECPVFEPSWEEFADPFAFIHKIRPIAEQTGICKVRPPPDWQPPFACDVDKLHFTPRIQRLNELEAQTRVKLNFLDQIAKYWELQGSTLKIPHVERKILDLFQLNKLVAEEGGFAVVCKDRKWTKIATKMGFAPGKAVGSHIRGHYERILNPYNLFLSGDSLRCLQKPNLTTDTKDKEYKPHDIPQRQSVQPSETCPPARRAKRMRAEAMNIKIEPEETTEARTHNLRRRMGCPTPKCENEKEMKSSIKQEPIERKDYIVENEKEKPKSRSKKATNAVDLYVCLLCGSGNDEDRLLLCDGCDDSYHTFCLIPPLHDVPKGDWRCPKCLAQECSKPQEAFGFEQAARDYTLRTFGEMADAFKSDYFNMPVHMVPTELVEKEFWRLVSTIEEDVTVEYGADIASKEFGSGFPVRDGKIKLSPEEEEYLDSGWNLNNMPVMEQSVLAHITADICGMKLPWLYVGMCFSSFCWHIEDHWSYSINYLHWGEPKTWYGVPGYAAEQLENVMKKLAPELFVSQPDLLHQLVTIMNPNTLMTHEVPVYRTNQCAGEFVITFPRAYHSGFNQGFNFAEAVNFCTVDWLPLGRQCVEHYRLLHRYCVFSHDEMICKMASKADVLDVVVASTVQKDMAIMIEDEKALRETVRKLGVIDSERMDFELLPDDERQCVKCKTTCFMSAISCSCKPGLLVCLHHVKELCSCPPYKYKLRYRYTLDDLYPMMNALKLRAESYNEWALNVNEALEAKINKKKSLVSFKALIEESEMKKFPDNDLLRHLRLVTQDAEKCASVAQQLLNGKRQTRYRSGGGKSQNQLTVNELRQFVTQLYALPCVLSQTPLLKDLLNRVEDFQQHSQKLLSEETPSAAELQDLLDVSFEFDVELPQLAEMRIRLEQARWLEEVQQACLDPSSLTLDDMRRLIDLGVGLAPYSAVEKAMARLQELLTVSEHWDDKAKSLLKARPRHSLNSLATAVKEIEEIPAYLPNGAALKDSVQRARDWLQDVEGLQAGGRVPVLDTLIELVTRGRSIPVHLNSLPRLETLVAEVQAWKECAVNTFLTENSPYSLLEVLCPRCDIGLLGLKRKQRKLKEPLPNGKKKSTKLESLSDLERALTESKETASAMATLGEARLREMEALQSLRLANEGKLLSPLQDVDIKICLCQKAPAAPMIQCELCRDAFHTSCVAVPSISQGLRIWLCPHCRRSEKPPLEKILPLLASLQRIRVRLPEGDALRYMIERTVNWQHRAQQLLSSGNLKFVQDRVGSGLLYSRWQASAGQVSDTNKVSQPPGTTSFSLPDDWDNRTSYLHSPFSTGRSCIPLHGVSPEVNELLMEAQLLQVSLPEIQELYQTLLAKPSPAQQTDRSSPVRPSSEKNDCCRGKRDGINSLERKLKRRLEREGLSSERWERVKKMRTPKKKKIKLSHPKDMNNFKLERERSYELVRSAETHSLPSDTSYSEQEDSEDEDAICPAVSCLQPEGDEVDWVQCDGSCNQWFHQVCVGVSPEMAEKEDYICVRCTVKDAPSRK
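Here, H3K4me3 peptide (12.5 µM in substrate mix) is demethylated by KDM5BΔAP, 200 nM final, after 10 min compound exposure. Formaldehyde product is coupled through FDH (0.25 U/mL in mix) to NADH fluorescence; 30-min ΔRFU feeds dose-response curves.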
* = called active by the depositor; i = inactive. Potency means the concentration at half of the fitted maximal effect.

SMILES | KDM5B inhibitor
O=C(CNC(=O)c1[nH]c2ccccc2c1Cl)NCc1ccccc1 | i
CN(C)Cc1ccc(-c2cc3c(ccn3C)c(C(=O)NCc3cccnc3)n2)cc1 | i
O=C(NCC1CC1)c1cccc(OC2CN(C3CCCCC3)C2)c1 | i
O=c1c2cc(-c3cccs3)nn2ccn1CC(O)c1ccc(F)cc1 (stereo unspecified) | 15.8µM*
O=C(c1ccncc1)N1CC[C@H](c2nnc(-c3ccncc3)o2)C1 | i
CC(C)C[C@@H]1N[C@H](C(=O)NCc2ccccc2)Cc2cn(Cc3ccncc3)c3cccc1c23 | i
CCCCn1nc(C(=O)N(C)Cc2ccccc2N2CCCCC2)c2ccccc2c1=O | i
Cn1c(=O)c2c(ncn2Cc2ccc(F)cc2Cl)n(C)c1=O | i
COCc1cnc2c(c1SCC(=O)NC1CCCC1)c(=O)n(C)c(=O)n2C | i
Cc1nc2cc(F)ccc2cc1C(=O)N1CCCC(C)CC1 (stereo unspecified) | i
CCc1nn2c(-c3ccccc3OC)ccnc2c1-c1ccccc1 | i
COc1ccc(CN2CCOC[C@H]2c2ncc(-c3ccc(S(C)(=O)=O)cc3)[nH]2)cc1 | 35.5µM*
CCC(=O)N(C1CCOCC1)C1CCN(S(=O)(=O)c2ccc(F)c(Cl)c2)CC1 | i
CC1CCN(C(=O)C[C@@H]2c3nc(NC(=O)C(C)(C)C)sc3C[C@@H]3[C@](C)(CO)[C@H](O)CC[C@]32C)CC1 | i
COCCn1c(C)nnc1-c1cc(-c2cccc(N(C)C)c2)ccn1 | i
Cc1oc2cc(OCc3ccc(F)cc3)ccc2c(=O)c1Oc1ccccc1 | i
O=[N+]([O-])c1cc(S(=O)(=O)Nc2ccccc2)ccc1N/N=C/c1sc(Nc2ccccc2)nc1Cl | i
CCNC(=S)N/N=C(/C)c1cccc(F)c1 | i
COc1ccccc1-c1nnc([C@H]2CCN(CC3CCCCC3)C2)o1 | 35.5µM*
O=S(=O)(NCCO)c1ccc(Cl)cc1Cl | i
Cc1cccc(CN2CCCC(O)(CN3CCC(C)CC3)C2=O)c1 (stereo unspecified) | i
Cc1cc(CNC(=O)c2cc(-c3ccccc3F)cc3c2OCCN3C)no1 | 31.6µM*
O=C(NCc1nnc2c(-c3nc(C4CC4)no3)cccn12)C1CC1 | 22.4µM*
COc1ccc(OCCN(C)C(=O)c2cc(Br)c[nH]2)cc1 | i
CCCn1c(=O)n(CC(=O)Nc2ccc(N3CCOCC3)cc2)c(=O)c2c1nc(C)n2CCOC | i
SMILES | KDM5B inhibitor
COc1ccc(C2CCCN2CC(=O)N2CCN(c3cccc(C(F)(F)F)c3)CC2)c(OC)c1 (stereo unspecified) | i
Cc1ccc(-c2cc3c(=O)n(CCNC(=O)c4nn(C)c5ccccc45)ccn3n2)cc1C | 22.4µM*
O=C(Nc1ccc(Oc2ccccc2)cc1)O[C@@H]1CO[C@H]2[C@@H]1OC[C@@H]2NCC1CCCCC1 | i
C=C(C)CNC(=S)N/N=C1\CC2CC=CC12 (stereo unspecified) | i
C[C@]1(CO)[C@H]2Cc3sc(NC(=O)c4ccc(F)cc4)nc3[C@@H](CC(=O)Nc3ccccc3)[C@]2(C)CC[C@H]1O | 31.6µM*
CC(Sc1nc(Cl)nc2nc[nH]c12)C(=O)NCCc1ccc(O)cc1 (stereo unspecified) | i
O=C(c1ccc2ccccc2c1)N(Cc1ccc2[nH]ccc2c1)C1CC1 | i
Cc1c(CC(=O)N2CCC(O)(c3ccc(Cl)cc3)CC2)c(=O)oc2cc(O)ccc12 | i
O=C(NCc1ccc(F)cc1)c1ccc(N2CCOCC2)c([N+](=O)[O-])c1 | i
CCCn1nc(C(=O)Nc2ccc(Br)cc2F)c2ccccc2c1=O | i
O=C(Cn1c(=O)c2c(ncn2C2CCCC2)n(Cc2ccccc2)c1=O)NCc1cccc(Cl)c1 | i
COC[C@@H]1CCCN1Cc1cn(-c2ccccc2)nc1-c1ccc(OC)cc1F | i
CCCOc1ccc(C2C(=O)N(C3CCC(C)CC3)CC(=O)N2Cc2ccc(F)cc2)cc1OC (stereo unspecified) | i
CCOC(=O)c1ccc(NC(=O)Cn2nc(C)n3cccc3c2=O)cc1 | i
C[S+](=O)([O-])c1cccc(NC(=O)Cc2c[nH]c3ncc(-c4cccnc4)cc23)c1 | i
Fc1ccccc1/C=N/NC(=S)NCc1ccccc1 | i
O=S(=O)(Nc1nc2ccccc2nc1Nc1cccc(Cl)c1)c1cccs1 | i
O=C(O)CCCC(=O)N1CCN2C(=O)c3cc(Br)ccc3NC(=O)[C@H]2C1 | i
CCc1n[nH]c(CC2CCN(C(=O)c3ccc(OC)c(OC)c3)CC2)n1 | i
CC(=O)NC(C)(C)C(=O)NCCC(c1ccccc1)c1ccccc1 | i
Cc1ccc(CN2C(=O)c3ccccc3Sc3ccc(C(=O)NC4CCCC4)cc32)cc1 | i
CCc1ccc(C2c3cccn3-c3c(c(C)nn3-c3ccccc3)CN2C(=O)NCC(=O)OC)cc1 (stereo unspecified) | i
COc1cccc(-c2ncc(CNC(=O)C3NCCc4[nH]cnc43)s2)c1 (stereo unspecified) | 20µM*
Cc1cccc(C(=O)N2CCC(Oc3ccccc3F)(C(=O)O)CC2)c1 | i
CN(C)C[C@@H]1CN(c2ncccn2)C[C@H]1NC(=O)Cc1ccsc1 | 22.4µM*
SMILES | KDM5B inhibitor
COc1ccc(CCNC(=O)c2cc3n(n2)CC(c2ccc4c(c2)OCO4)OC3)cc1OC (stereo unspecified) | 28.2µM*
COc1ccc(-c2nc3cc(NC(=O)CCc4ccccc4)ccc3o2)cc1 | i
CCc1noc(-c2ccn3c(CNC(=O)c4cccnc4)nnc3c2)n1 | 28.2µM*
CCCc1cc(=O)oc2cc(OCC(=O)Nc3ccc(C(=O)N(C)C)cc3)ccc12 | i
c1cc(CN2CCc3c(sc4ncnc(N5CCCC5)c34)C2)ccn1 | 25.1µM*
CCC(C)(Nc1ccc(OC)c(OC)c1)c1nnnn1-c1c(C)cccc1C (stereo unspecified) | i
CCCCCc1ccc(/C=C/C(=O)O)cc1 | i
Cc1noc([C@@H]2CN(Cc3ccccc3C)C[C@H]2CO)n1 | i
O=C(c1ccc[nH]1)N1CCC2(CC1)N=C(c1ccc(Cl)cc1)NO2 | i
Cc1ccc(-c2ccc3nnc(CNC(=O)c4cccc(N(C)C)c4)n3n2)cc1C | i
COc1cccc(CNC(=O)COc2ncnc3ccccc23)c1 | i
Cc1ccc(CNc2nc3ccccc3nc2NS(=O)(=O)c2ccc(C)cc2)cc1 | i
COc1ccc(CCC(=O)N[C@@H]2CN(c3ncccn3)C[C@H]2CO)cc1 | 22.4µM*
O=C(Cc1csc(-c2ccccc2Cl)n1)Nc1nc(C2CC2)cs1 | i
Cn1c(=O)c2c(ncn2CCC(=O)Nc2ccc(F)c(Cl)c2)n(C)c1=O | i
O=C(Nc1ccccc1N1CCCCCC1)c1cncc(Br)c1 | i
Cc1ccc(C(=O)NCCn2cccc2-c2nc(-c3ccccc3)no2)cc1F | i
COc1ccc([S+](=O)([O-])c2nnn3c2nc(NCCCOC(C)C)c2ccccc23)cc1 | i
CC(NC(=O)CSc1nnnn1-c1ccc(O)cc1)c1ccc2c(c1)OCCO2 (stereo unspecified) | i
COc1cccc(C(=O)N[C@@H]2CN(c3ccccn3)C[C@H]2CN(C)C)c1 | 28.2µM*
O=C1NC2(CCN(C(=O)c3ccccc3)C2)N=C1c1ccccn1 (stereo unspecified) | i
CC(=O)c1ccc(C(C)(C)C)cc1 | i
O=C(NCCCc1ccccc1)c1cc(C2CC2)nc2ccccc12 | i
CCOC(=O)c1ccc(NC(=O)CN2C(=O)NC3(CCCCC3)C2=O)cc1 | i
